Methyltransferases: Primary Screen for Target Class Profiling of Small Molecule Inhibitors of Methyltransferases. purified enzyme, MTase-Glo SAH luminescence; hits give low values. calls only at 40 µM. 25,000 compounds, 3.9% hits. AID 1745853, 2022; call rule not given here
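Each enzyme was assayed with SAM and its substrate. SAH formation detected by MTase-Glo luminescence; single-point 40 uM screen[…].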
Active calls of the source: *; i = inactive; + = active, no number; ! = not active in a repeat. The entries come from a sample that favours hits as a whole. % is set by controls: 0 for no effect and ±100 for the full control effect.

SMILES	Methyltransferases
CCOC(=O)c1cc2n(n1)CC(C)(C(=O)NC1CCCC1)N(Cc1ccc(OC)cc1)C2=O (configuration not stated)	i
CC(C)n1nc(-c2ccc(NC(=O)Nc3cccc(C(F)(F)F)c3)cc2)c2c(N)ncnc21	+
Cc1nnc(N2CCC3(CCC(=O)N(CCCN(C)C)C3)CC2)c2ccccc12	i
CC1=CC(=O)CC(C)(C)C1CCC(C)O[C@@H]1O[C@H](CO[C@@H]2OC[C@@H](O)[C@H](O)[C@H]2O)[C@@H](O)[C@H](O)[C@H]1O (some centres not stated)	+
CC(=O)Nc1c2n(c3ccccc13)CC(C)(C(=O)NC1CCCC1)N(Cc1ccccc1C)C2=O (configuration not stated)	i
O=C(O)c1cc(O)c2cccc(O)c2c1O[C@@H]1O[C@H](CO)[C@@H](O)[C@H](O)[C@H]1O	+
CCOc1ccc(CN2C(=O)c3cc4ccc(OC)cc4n3CC2(C)C(=O)NC2CCCC2)cc1 (configuration not stated)	i
COc1ccc(Nc2nc3c(S(=O)(=O)c4ccc(C)cc4)nnn3c3ccccc23)cc1OC	i
COc1ccc2cc3n(c2c1)CC(C)(C(=O)NC1CCCC1)N(C1CCCC1)C3=O (configuration not stated)	i
O=C1c2cc3occc3n2CC(C(=O)NC2CCCCCCC2)(c2ccccc2)N1Cc1ccc(F)cc1 (configuration not stated)	i
Oc1cc2c(cc1O)C(c1ccccc1)CNCC2 (configuration not stated)	+
COc1ccc2c(Oc3ccc(NC(=O)c4c(C)n(CC(C)(C)O)n(-c5ccccc5)c4=O)cc3F)ccnc2c1	+
CCCOc1ccc(CN2C(=O)c3cc4sccc4n3CC2(C)C(=O)NC2CCCC2)cc1 (configuration not stated)	i
CC1(C)CCCC2(C)C1C(O)C=C(CO)C2(O)CO (configuration not stated)	i
COc1ccccc1CN1C(=O)c2cc(-c3ccccc3)nn2CC1(C)C(=O)NCc1ccccc1 (configuration not stated)	i
OC[C@H]1O[C@@H](Oc2cc(O)cc(/C=C/c3ccc(O)cc3)c2)[C@H](O)[C@@H](O)[C@@H]1O	+!
CCCC1c2ccc(C)n2CCN1C(=O)Nc1ccc(Cl)cc1 (configuration not stated)	i
CCC(C)NC(=O)c1ccc2c(=O)n(CC(C)C)c3nn(CC(=O)c4ccc(OC)cc4)c(=O)n3c2c1 (configuration not stated)	i
CC1(C(=O)NC2CCCC2)Cn2cnc(C(=O)NCCc3ccco3)c2C(=O)N1C1CC1 (configuration not stated)	i
COc1ccc(-c2n[nH]n3c2nc(=O)c2ccc(C(=O)NCc4ccc(C(C)C)cc4)cc23)cc1	i
CCCC1c2ccc(C)n2CCN1C(=O)Nc1cc(C)ccc1C (configuration not stated)	i
Cc1ccc(Nc2nc(C)cc3nn(CC(=O)Nc4ccc5c(c4)OCO5)c(=O)n23)cc1	i
Cn1c(=O)c2ccc(C(=O)NC3CCCC3)cc2n2c(SCC(=O)Nc3ccccc3F)nnc12	i
O=C(CCc1ccccc1)c1c(O)c([C@@H]2O[C@H](CO)[C@@H](O)[C@H](O)[C@H]2O)c(O)c([C@@H]2O[C@H](CO)[C@@H](O)[C@H](O)[C@H]2O)c1O	+
CC(C)(C)c1cc2n(n1)CC(C)(C(=O)NC1CCCCC1)N(Cc1ccc(Cl)cc1)C2=O (configuration not stated)	i
SMILES	Methyltransferases
C=C1CC[C@@H]2[C@](C)(CO)[C@H](O[C@@H]3O[C@H](CO)[C@@H](O)[C@H](O)[C@H]3O)CC[C@@]2(C)[C@@H]1C/C=C1/C(=O)OC[C@H]1O	i
CCc1ccc(CNC(=O)Cn2ccc3cc(S(=O)(=O)N4CCC(C)CC4)ccc32)cc1	i
COc1cc2c(cc1OC)CN(CCc1ccc(NC(=O)c3cc(OC)c(OC)cc3NC(=O)c3cnc4ccccc4c3)cc1)CC2	i
CC1=CC(=O)CC(C)(C)C1/C=C/C(C)O[C@@H]1O[C@H](CO)[C@@H](O)[C@H](O)[C@H]1O[C@@H]1OC[C@](O)(CO)[C@H]1O (some centres not stated)	i
OCC1OC(Oc2cc(O)cc(/C=C/c3ccc(OC4OC(CO)C(O)C(O)C4O)cc3O)c2)C(O)C(O)C1O (configuration not stated)	i
COc1ccc(CN2C(=O)c3cc4ccccc4n3CC2(C)C(=O)NCc2ccccc2)cc1OC (configuration not stated)	+
COc1ccccc1CNC(=O)C1(C)Cn2nc(-c3ccccc3)cc2C(=O)N1c1ccc2c(c1)OCO2 (configuration not stated)	i
COCCOc1cc2ncnc(Cl)c2cc1OCCOC	i
CCCN(C)C(=O)CCc1ccnc(N2CCOCC2)c1	i
COc1ccc(N2C(=O)c3ccc(-c4ccco4)n3CC2(C)C(=O)NC2CCCC2)cc1OC (configuration not stated)	i
CCOc1ccc(CN2C(=O)c3cc4sccc4n3CC2(C)C(=O)NC2CCCCCC2)cc1 (configuration not stated)	i
